High-throughput results from PubChem.
Mito fusion act: blocks mitochondrial division or promotes mitochondrial fusion; AID 485298; Potency, µM (titrated, usually from 46.1 µM), for inactives: top-dose growth rescue (activation), usual class: activators; 320,000 tested, 0.23% active; S. cerevisiae fusion-defective mutant growth rescue, CellTiterGlo 48 h; note: % of control where 0% means no effect; nearly all actives have a fitted effect of over 45% in size
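Luminescent cell viability in 1536-well qHTS format served as the measure of rescued growth in ts fusion-mutant S. cerevisiae cultured on non-fermentable YPEG for 48 hours at 37C.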
Integrin act MD: activates integrin-mediated alleviation for muscular dystrophy. alpha7betagal myoblasts, beta-gal FDG fluorescence, 48 h. Potency, µM (top dose mostly 38.3 µM), for the others: top-dose activation, hits mostly activators. 350,000 tested, 0.064% active;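 note: 100% = response of the positive control SU9516; nearly all actives have a fitted effect of over 60% in size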
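alpha7betagal+/- myoblasts (passage 13, 250/well) treated 48 h at 37C with compounds at 1:260 dilution of DMSO stock. Lysed, then beta-galactosidase activity read as FDG fluorescence (ex 480/em 540) after 30 min, with pre-read for autofluorescence.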
MCF10A rerep: induces DNA re-replication in MCF 10a normal breast cells. MCF 10A DNA re-replication, Hoechst nuclear intensity, 48 h. Potency, µM (top dose mostly 46.1 µM), inactives show at the top dose activity, positive = re-replication, usual class: activators. 350,000 tested, 2.9% active. AID 624296; note: % of control where 0% means no effect; nearly all actives have a fitted effect of over 50% in size
AT treatment: potential ataxia-telangiectasia treatment; F2112 A-T fibroblasts, KAP-1 phosphorylation AlphaLISA; neocarzinostatin DNA damage 30 min before lysis; Potency, µM (highest dose often 57.5 µM), without a hit: at the top dose activation, most hits filed as activators; 320,000 tested, 0.19% active; note: % of control where 0% means no effect; nearly all actives have a fitted effect of over 45% in size
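ATM-like activity read as KAP-1 phosphorylation via AlphaLISA donor/acceptor antibody pairs after lysis and 6 hr at 25C. Cells were ATM-null patient fibroblasts (F2112, hTERT), dosed 60 min, then exposed to the DSB inducer NCS for 30 min.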
SW480 rereplic: inducers of DNA re-replication in SW480 colon cancer cells. SW480 DNA re-replication, Hoechst DNA content imaging, 48 h. Potency, µM (highest dose often 46.1 µM), inactives show top-dose re-replication activation, actives largely listed as activators. 340,000 tested, 1.8% active. AID 624297; note: % of control where 0% means no effect; nearly all actives have a fitted effect of over 55% in size
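Quantitative HTS format with DMSO vehicle controls; 48 hr drug incubation at 37 C, then 40 min Hoechst staining and scanning imager measurement at 405 nm excitation.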
* hit, by the source's call; ? = inconclusive; . = no result given; ! = repeats disagree; [ ] = dose if it differs, or a comment. A selection: hits, their analogues and other compounds. The true share with any hit is near 4.2%. Calls come from the whole dose curve; as a rule, active = well fitted activation curve with a large enough effect; inconclusive = small, poorly fitted or top-dose-only effect; inactive = no such curve, though single readings can be large or run the other way. Potency is the fitted concentration of half-maximal effect.

SMILES	Mito fusion act	Integrin act MD	MCF10A rerep	AT treatment	SW480 rereplic
O=C(Nc1ccc(Cl)cn1)c1ccccc1F	1%	1%	13µM*	.	12µM*
O=C(NCc1nc2ncc(Br)cc2[nH]1)c1ccccc1	3%	-14%	-2%	9%	-1%
CC(C)(C)c1ccc(OCC(=O)Nc2ccc(C(=O)Nc3ccccc3C(=O)O)cc2)cc1	2%	7%	18µM*	8%	1%
CCOC(=O)[C@H](CCc1ccccc1)N[C@@H](C)C(=O)N1[C@H](C(=O)O)C[C@H]2CCCC[C@@H]21	-1%	.	-1%	.	-6%
COc1cccc(C(=O)NC2CC3CCCC(C2)N3CC(=O)Nc2ccccc2C(F)(F)F)c1 (stereo not drawn)	19%	-18%	?	-5%	16µM*
Cc1ccc(NC2=CC(=O)CC(c3ccccc3)C2)cc1 (stereo not drawn)	-12%	-10%	8.2µM*	-6%	21µM*
CC(C)CN1CCN(Cc2cc3ccccc3[nH]2)CC1CCO (stereo not drawn)	0%	-18%	?	3%	?
CCc1ccc(-n2nc3cc(C)c(N)cc3n2)cc1	3%	24%	?	11%	?
CCOP(=O)(OCC)C(NC(=O)Nc1cccc(Cl)c1)C(N)=O (stereo not drawn)	0%	-29%	2%	-2%	1.5µM*
O=C1N=c2ccccc2=C1c1sc(=S)n(-c2ccc(O)cc2)c1O	-4%	2%	3%	-6%	-1%
CCCC(c1nnnn1Cc1ccco1)N1CCN(c2cc(Cl)ccc2C)CC1 (stereo not drawn)	-1%	5%	25µM*	8%	2%
C/C(=N/NC(=O)CNC(=O)c1ccccn1)c1cccc([N+](=O)[O-])c1	6%	?	-3%	4%	3%
C=C1CCN([C@@H](CC(C)C)C(=O)N2CCOCC2)S(=O)(=O)c2ccccc21	.	-17%	7%	.	-5%
C/C(O)=C(\C#N)c1nc2ccccc2[nH]1	2%	-6%	12%	1%	-14%[9.22 µM]
COc1ccc(NC(=O)/C=C/c2ccc(OC(F)F)cc2)cn1	5%	-16%	21µM*	-5%	?
CCc1ccc(C2c3[nH]c4ccccc4c3CCN2C(=O)c2cc(C)nn2C)cc1 (stereo not drawn)	17%	10%	23µM*	6%[11.5 µM]	?
CCOc1cc(CN2CCN(Cc3ccc(C)o3)C(CCO)C2)ccc1OC (stereo not drawn)	6%	7%	-4%	-7%	-1%
O=C(c1ccc(Br)cc1)C(CN1CCOCC1)c1ccccc1 (stereo not drawn)	-29%	-23%	18µM*	-7%	?
CC(C)NC(=O)NC(=O)COC(=O)c1c2c(nc3ccccc13)CCC2	1%	-3%	23µM*	-5%	0%
Cc1ccc(OCCNC(=O)c2cccc(S(=O)(=O)NCc3ccccc3)c2)cc1	-1%	-2%	6.5µM*	-5%	6.5µM*
COc1ccc(N2CCN(C(=O)CCS(=O)(=O)c3ccc4c(c3)CCN4C(=O)C3CC3)CC2)cc1	1%	38%	?	1%	5.8µM*
O=C1C=C(O)c2cccc(O)c2C1=O	1%	12%	?	-11%	-4%
O=C(O)c1ccccc1NS(=O)(=O)c1cccc(-n2sc3ccccc3c2=O)c1	11%	41%	15µM*	-7%	?
Cc1oc(-c2ccc(Cl)cc2)nc1CS(=O)CC(=O)NCCc1ccccc1 (stereo not drawn)	2%	.	.	.	.
CCN1CCN(c2ccc(S(=O)(=O)N3CCCCC3)cc2NC(=O)/C=C/c2cc(OC)ccc2OC)CC1	-4%	-71%	21µM*	5%	149%
SMILES	Mito fusion act	Integrin act MD	MCF10A rerep	AT treatment	SW480 rereplic
COc1cc(O)sc1C=Nc1ccc(Cl)cc1Cl	-5%	24%	?	3%	2%
C#CCNC(=O)C1=C[C@H](c2ccc(C(F)(F)F)cc2)C[C@H](OCc2ccc(CO)cc2)O1	6%	-3%	4.1µM*	.	?
COc1ccc(CNC(=O)Nc2ccccc2)cc1	-6%	-15%	1%	1%	17%
CSCCOC(=O)c1[nH]c2c(c1C)C(=O)CC(c1ccco1)C2 (stereo not drawn)	13%	-45%	?	-3%	1.3µM*
COc1cccc(C(=O)N2CCN=C2SC)c1	-5%	20%	10%	6%	-3%
CC(=O)OCC1OC(n2c(S)c(C#N)c(-c3ccccc3)c(C#N)c2=O)C(OC(C)=O)C(OC(C)=O)C1OC(C)=O (stereo not drawn)	.	-44%	2%	.	-3%
CCC1NC(=O)c2cccnc2-n2c1nc1cc(OC)c(OC)cc1c2=O (stereo not drawn)	.	-5%	.	.	.
CNc1nc(-c2ccc3c(c2)CCN3C(=O)c2cccc(F)c2)cs1	7%	-49%	26%	18%	15µM*
CCCC(=O)NC(c1ccccc1Cl)c1ccc2cccnc2c1O (stereo not drawn)	4%	-15%	?	-6%	?
CN=C1S/C(=C\c2ccc(Cl)cc2)C(=O)N1C	-14%	9%	?	2%	23µM*
O=C(Nc1ccc(Nc2ccccc2)cc1)c1ccccc1F	-7%	18%	?	3%	4.6µM*
O=C(Cc1ccc(-c2ccccc2)cc1)NCc1cccnc1	-6%	-13%	12µM*	7%	23µM*
COc1ccc(NC(=O)/C(C#N)=C/C=C/c2ccco2)cc1	4%	-31%	15µM*	-12%	8.2µM*
O=C(NC1CCCCC1)c1sc(N2CCOCC2)nc1-c1ccccc1	-2%	0%	5.8µM*	-7%	0%
O=C1c2cccc3cccc(c23)C(=O)N1Cc1ccccc1	-3%	7%	18%	-4%	6%
COc1ccccc1N(C)S(=O)(=O)c1ccc(C(=O)OCC(=O)N(C(C)C)C(C)C)cc1	-23%	?	-7%	2%	23%[1.84 µM]
Cc1ccc(NC(=O)CN(C)C(=O)Cc2ccc(Cl)c(Cl)c2)cc1	-10%	-3%	6%	-2%	27%
COC(=O)C1CCC(=O)N1C(c1ccc(OC)cc1)c1cc(OC)c(OC)c(OC)c1 (stereo not drawn)	.	-13%	1.3µM*	.	0.73µM*
Cc1cc(NCCCN2CCOCC2)n2nc(C)c(-c3ccccc3)c2n1	-5%	14%	-7%	-3%	6%
CC[C@H](C)[C@@H]1NC(=O)[C@H]([C@@H](C)CC)NC(=O)[C@@H](CC(C)C)NC(=O)[C@H](Cc2ccccc2)NC(=O)[C@H](Cc2ccccc2)NC(=O)[C@@H]2CCCN2C(=O)[C@@H]2CCCN2C(=O)[C@H](C(C)C)NC(=O)[C@H](CC(C)C)NC1=O	.	2%	21µM*	-3%	?
COc1ccc(OC)c(NC(=O)CSc2nnc(-c3ccco3)n2-c2ccccc2)c1	6%	-39%	1%	-1%	3.7µM*
O=C(COc1ccccc1-c1ccccc1)N/N=C/c1ccc2ccccc2c1	6%	-54%	?	4%	1.3µM*
O=C(O)c1cc(-c2ccccc2)nc2nc(N3CCCCC3)sc12	2%	.	.	1%	.
